What follows are compounds tested against NADPH oxidase 4 (Homo sapiens) (UniProt Q9NPH5) (assay: NOX4-dependent H2O2 signal modulators, primary screen, NOX inhibitor project, cell-based, HEK293-NOX4, tetracycline-induced, Amplex Red fluorescence (AID 1160)). Conditions: 45 min, higher = more signal, called active from +8 up or from −8 down.
Sequence of NADPH oxidase 4 (Homo sapiens) (Q9NPH5 whole entry, looked up): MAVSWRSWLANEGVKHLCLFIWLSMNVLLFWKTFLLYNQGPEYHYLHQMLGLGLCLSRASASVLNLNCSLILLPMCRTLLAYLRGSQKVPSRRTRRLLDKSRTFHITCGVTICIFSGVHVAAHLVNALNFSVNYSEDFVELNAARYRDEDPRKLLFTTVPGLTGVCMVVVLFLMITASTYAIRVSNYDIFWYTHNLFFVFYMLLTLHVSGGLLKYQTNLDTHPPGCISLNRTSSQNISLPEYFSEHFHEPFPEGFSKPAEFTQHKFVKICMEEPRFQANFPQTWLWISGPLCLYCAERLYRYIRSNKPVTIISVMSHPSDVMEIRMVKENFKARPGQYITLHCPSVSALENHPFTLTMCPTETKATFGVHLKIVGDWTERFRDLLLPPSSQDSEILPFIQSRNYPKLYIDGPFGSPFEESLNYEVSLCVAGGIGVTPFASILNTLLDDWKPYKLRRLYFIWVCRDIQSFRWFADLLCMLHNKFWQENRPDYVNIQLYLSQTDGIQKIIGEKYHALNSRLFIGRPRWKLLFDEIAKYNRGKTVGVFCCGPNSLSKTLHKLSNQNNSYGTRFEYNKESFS

z-score, inactive:
C#CCCCON=C1C[C@@H](O)[C@@H](O)[C@@H]2[C@@H]3C(=O)N(Cc4ccccc4)C(=O)[C@@H]3CC[C@@H]12 0.47
CCCNC(=O)OC[C@H]1O[C@H](CCON=C(C)CCC(=O)OC[C@H]2O[C@H](c3ccccc3)C=C[C@@H]2Oc2ccc(OC)cc2)C=C[C@@H]1Oc1ccc(OC)cc1 0.337
CO[C@H]1COC(=O)[C@@H](C)COC(=O)[C@H](C)NC(=O)CC=C[C@H]1C 0.315
C[C@@H](c1ccccc1)N1C(=O)[C@H]2[C@H]3[C@H](O)[C@H](O)CC(=O)[C@H]3CC[C@H]2C1=O 0.05
CO[C@H]1COC(=O)CC=C[C@@H](C)[C@H](NS(=O)(=O)c2ccc(C)cc2)COC(=O)CCC[C@@H]1C 0.987
CO[C@@H]1COC(=O)[C@H](CCSC)NC(=O)CC=C[C@@H](C)COC(=O)[C@H](C)NC(=O)CC=C[C@H]1C -0.0183
CCC(=O)[C@@]1(O)C(=O)N2C(=C3C(=O)OCC[C@@H]31)N(Cc1ccccc1)C(C)=C(C(=O)OC)[C@H]2c1ccccc1 -0.147
CCOC(=O)[C@H](CC(C)C)NC(=O)CCC1CC(OC(=O)NCCc2ccc(F)cc2)CC2(CCCC(COC(=O)NCCOc3ccccc3)O2)O1 (stereo partly specified) 0.31
CCCNC(=O)OC[C@H]1O[C@H](CCON=C(C)CCN2CCCc3nc(C)c(C)cc32)C=C[C@@H]1Oc1ccc(OC)cc1 0.166
O=C1CCCC=C1C(O)CCOC(c1ccccc1)(c1ccccc1)c1ccccc1 (stereo unspecified) -1.48
CCCNC(=O)OC[C@H]1O[C@H](CCON=Cc2ccc(C(=O)N3[C@H](c4ccc(C)cc4)[C@@H](C)CC[C@H]3C(=O)OC)cc2)C=C[C@@H]1Oc1ccc(OC)cc1 0.611
C[C@@H]1CC[C@H]2C(=O)O[C@@H](Cc3ccccc3)CN2[C@H]1c1ccc(Br)cc1 -0.286
Cc1cc2c(nc1C)CCCCN2CC(C)ON=C1[C@H]2CCn3c(=O)n(-c4ccccc4)c(=O)n3[C@H]2[C@H](O)[C@@H]2O[C@H]12 (stereo partly specified) -0.0659
C#CCCCON=C1C[C@@H](O)[C@@H](O)[C@@H]2[C@@H]3C(=O)N(c4ccc(F)cc4F)C(=O)[C@@H]3CC[C@@H]12 0.813
CCOC(=O)NN=C1C[C@@H](O)[C@@H](O)[C@@H]2[C@@H]3C(=O)N(c4cccc(Oc5ccccc5)c4)C(=O)[C@@H]3CC[C@@H]12 -0.0548
CO[C@@H]1COC(=O)[C@H](CCSC)NC(=O)CC=C[C@@H](C)COC(=O)CCC[C@H]1C 0.369
O=c1n(-c2ccccc2)c(=O)n2n1CC[C@@H]1C(=NOCc3ccccc3)[C@H]3O[C@H]3[C@@H](O)[C@@H]12 -0.13
C[C@@H](c1ccccc1)N1C(=O)[C@H]2[C@H]3[C@H](O)[C@H](O)CC(=NO[C@@H]4O[C@H](CO)[C@@H](O)[C@H](O)[C@H]4O)[C@@H]3CC[C@H]2C1=O 0.552
CC(C)=CCCC(C)=CCON=C1C[C@@H](O)[C@@H](O)[C@@H]2[C@@H]3C(=O)N(c4ccc(F)cc4F)C(=O)[C@@H]3CC[C@@H]12 -0.0951
Cc1ccc(S(=O)(=O)OC[C@H]2CN3[C@H](c4ccc(Br)cc4)[C@@H](C)CC[C@H]3C(=O)O2)cc1 0.484
CC(C)CON=C1C[C@@H](O)[C@@H](O)[C@@H]2[C@@H]3C(=O)N(C[C@@H]4CCCO4)C(=O)[C@@H]3CC[C@@H]12 0.816
CC(C)=NOC[C@@H](C)[C@H](OCc1ccccc1)C(C)C -1.72
CO[C@H](C1CCCCC1)[C@H](C)C=CCC(=O)OCCCc1ccccc1 -3.56
CCOC(=O)[C@H](CC(C)C)NC(=O)CCC1CC(OC(=O)NCc2ccc3c(c2)OCO3)CC2(CCCC(COC(=O)NCc3cccc(C(F)(F)F)c3)O2)O1 (stereo partly specified) 0.179
CC(C)=CCCC(C)=CCON=C1C[C@@H](O)[C@@H](O)[C@@H]2[C@@H]3C(=O)N(C(C)(C)C)C(=O)[C@@H]3CC[C@@H]12 -1.2
CCOC(=O)[C@H](Cc1ccccc1)NC(=O)CCC1CC(OC(=O)NCCc2ccc(F)cc2)CC2(CCCC(COC(=O)NCCc3ccccc3OC)O2)O1 (stereo partly specified) 0.151
C=CC[C@@H]1C=C[C@H](ON=C(C)CCC(=O)OC[C@H]2O[C@H](c3ccccc3)C=C[C@@H]2Oc2ccc(OC)cc2)[C@@H](CO)O1 0.605
CCOC(=O)[C@H](CC(C)C)NC(=O)CCC1CC(OC(=O)NCc2cccc3ccccc23)CC2(CCCC(COC(=O)NCCCN3CCCC3=O)O2)O1 (stereo partly specified) 0.133
CCCCC#C[C@@H]1C=C[C@H](Oc2ccc(C(=O)OC)cc2)[C@@H](COC(=O)OCC)O1 0.725
COC(=O)[C@@H]1CC[C@H](C)[C@@H](c2ccc(C)cc2)N1C(=O)c1ccc(C=NO[C@@H]2O[C@H](COC(C)=O)[C@@H](OC(C)=O)[C@H](OC(C)=O)[C@H]2OC(C)=O)cc1 -0.674
C=CC[C@@H]1C=C[C@H](ON=C[C@@H](C)[C@H](OCc2ccccc2)C(C)C)[C@@H](CO)O1 -0.301
COC(=O)CC=C[C@@H](C)[C@@H](C=NOCC[C@@H]1C=C[C@H](OC(C)=O)[C@@H](COC(C)=O)O1)OC 0.934
CC(CCN1CCCCc2nc(C)c(C)cc21)=NO[C@H](C)c1cn([C@H](CO)Cc2ccccc2)nn1 0.0532
CC[C@@H](c1ccccc1)n1c(=O)n2n(c1=O)[C@H]1[C@H](O)[C@@H]3O[C@@H]3C(=NOC[C@@H](O)COCc3ccco3)[C@H]1CC2 0.796
C#CCCCON=C1[C@H]2CCn3c(=O)n(-c4ccccc4)c(=O)n3[C@H]2[C@H](O)[C@@H]2O[C@H]12 0.137
CC(C)=CCCC(C)=CCON=C1C[C@@H](O)[C@@H](O)[C@@H]2[C@@H]3C(=O)N(Cc4ccccc4)C(=O)[C@@H]3CC[C@@H]12 0.836

Reference: PubChem BioAssay
